# Measurements: PubChem BioAssay
# Values joined by “and” are separate entries in the source; they are usually repeats but may differ in a detail not shown here. Identical values can stand only once. Records with an inconclusive call do not appear. Active and inactive are the calls of the source. Unless noted, no stated cut-off is given here; in the data, active means inhibition above about 80%; inactive means the rest.
# Legend:
# [1] = viability loss with induced miR-34 in A549 – imaging, A549 dox-inducible miR-34, nuclei and caspase counts, primary screen (AID 1347080;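 active means compounds whose cell count with miR-34 switched on is under 0.7 times the count with it off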); settings: A549 miR-34 inducible, Hoechst nuclei count, 48 h
# [2] = galactose survival enhancers in mitochondrial complex I cybrids – cell-based, galactose medium, ATP luminescence, primary screen (AID 1645843;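 active means z-score of at least 1.8 in each of two replicates, scored against plate mean and spread of sample wells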;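 further: positive z means more ATP and so rescue of galactose-driven cybrid death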); settings: complex I mutant cybrid cells, 72 h, stronger effect = higher value
# [3] = compounds altering circadian rhythm period length – cell-based, LOPAC library, luminescence reporter (AID 2774; call rule not given here;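 further: values are relative to mean of DMSO wells on each plate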); settings: circadian reporter cells, at 7 µM, actives lie on both sides
# [4] = growth inhibition, single agent or in combination, cell-based, chromothripsis tumors, cisplatin or BGB combos (AID 1671449); settings: LFS_MB_P medulloblastoma cells;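 further: cells exposed for 96 hours; 0% = vehicle DMSO and 100% = killing by high DMSO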
# [5] = growth inhibition, single agent and combos, cell-based, chromothripsis tumors, cisplatin or BGB combos (AID 1671450); settings: HDN33 neuroblastoma cells, stronger effect = higher value;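 further: cells exposed to compound for four days; 0% = vehicle DMSO and 100% = cell killing by high DMSO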
# [6] = growth inhibition, single agents and combos, ICB984, cell-based, cisplatin or BGB combos, synergistic combos for chromothripsis tumors (AID 1671451; call rule not given here;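 further: cells exposed for 96 hours before readout; 0% = vehicle DMSO and 100% = killing by high DMSO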); settings: ICB984 medulloblastoma cells, drug combinations, stronger effect = higher value
# [7] = growth inhibition, single agents and combos, LFS_MB_1R, cell-based, cisplatin or BGB combos, synergistic combos for chromothripsis tumors (AID 1671452); settings: LFS_MB_1R medulloblastoma cells, stronger effect = higher value;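 further: cells exposed for 96 hours before readout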
# [8] = growth inhibition, single agents and combos, HTB85, cell-based, BGB or cisplatin IC20 combos, synergistic combos for chromothripsis tumors (AID 1671453); settings: HTB85 osteosarcoma cells, drug combinations, stronger effect = higher value;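 further: cells exposed for 96 hours before readout; 0% = vehicle DMSO and 100% = high DMSO killing control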
# [9] = growth inhibition, single agents and combos, CRL2098, cell-based, BGB or cisplatin IC20 combos, synergistic combos for chromothripsis tumors (AID 1671454); settings: CRL2098 osteosarcoma cells, drug combinations, stronger effect = higher value;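 further: cells exposed for 96 h before readout; 0% = vehicle DMSO and 100% = killing by high DMSO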
# [10] = growth inhibition, single agents and combos, HD-MB03, cell-based, BGB or cisplatin IC20 combos, synergistic combos for chromothripsis tumors (AID 1671455; in the data active means inhibition above about 83%;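 further: 0% = vehicle DMSO and 100% = high DMSO as cytotoxic control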); settings: HD-MB03 medulloblastoma cells, stronger effect = higher value
# [11] = growth inhibition, single agents and combos, UWB1.289, cell-based, BGB or cisplatin combos, synergistic combos for chromothripsis tumors (AID 1671456); settings: UWB1.289 ovarian carcinoma cells, stronger effect = higher value;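 further: cells exposed to compound for four days; 0% = vehicle DMSO and 100% = killing by high DMSO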
# [12] = growth inhibition, single agents and combos, LFS_MB_2R, cell-based, cisplatin combos, synergistic combos for chromothripsis tumors (AID 1671457); settings: LFS_MB_2R medulloblastoma cells, stronger effect = higher value;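 further: cells exposed to compound for four days before readout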
# [13] = growth inhibition, MDA-MB-436, cell-based, BGB or cisplatin combos, synergistic combos for chromothripsis tumors (AID 1671458; call rule not given here;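 further: cells exposed for 96 hours; 0% = vehicle DMSO and 100% = killing by high DMSO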); settings: MDA-MB-436 breast carcinoma growth inhibition, drug combinations, stronger effect = higher value
# [14] = UWB1.289_BRCA1 ovarian cancer growth, cell-based, BGB or cisplatin combinations (AID 1671459); settings: UWB1.289 BRCA1 ovarian carcinoma, drug combinations, stronger effect = higher value
# [15] = drug combination toxicity in non-malignant astrocytes – cell-based, BGB or cisplatin IC20 combos, cytotoxicity control for chromothriptic childhood tumor combination screen (AID 1671460); settings: Human astrocytes, viability inhibition, drug combinations, at 0.5 µM, stronger effect = higher value;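 further: cells exposed to compounds for 96 hours before viability readout; 0% = vehicle and 100% = killing control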
# [16] = BT084 cell growth, single and combined drugs, ICGC_MB145, cisplatin and BGB IC40 combos (AID 1671461); settings: BT084 medulloblastoma cells, drug combinations, stronger effect = higher value;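 further: cells exposed to drugs for 96 hours; 0% = vehicle DMSO and 100% = high DMSO full killing control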
# [17] = RCMB18 cell growth, single agent and combined, cisplatin and BGB IC40 combos (AID 1671462); settings: RCMB18 medulloblastoma cells, stronger effect = higher value;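 further: cells exposed to compound for four days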
# [18] = CRL1545 cell growth, single agent and combined, cisplatin and BGB IC20 combos (AID 1671464); settings: CRL1545 osteosarcoma cells, stronger effect = higher value;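 further: cells exposed to compound for 96 hours before readout; 0% = vehicle DMSO and 100% = high DMSO killing control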
# [19] = system: Hepatitis C virus NS3 helicase; test: blockers of NS3h binding to ssDNA – biochemical, fluorescence polarization, LOPAC1280 library, primary screen (AID 687035; in the data active means inhibition above about 37%); settings: Purified HCV NS3 helicase, Cy5-dT15 ssDNA binding fluorescence polarization; stronger effect = higher value; concentration not given here
# [20] = compounds altering Cy5-DNA-NS3h complex signal – biochemical, LOPAC1280, artefact control for HCV NS3 helicase inhibitor project (AID 687037; call rule not given here); settings: Cy5-DNA-NS3h complex fluorescence interference counterscreen
# [21] = target: ATP-dependent translocase ABCB1 (Homo sapiens) (UniProt P08183); test: P-glycoprotein substrate transport blockade – cell-based (AID 377; in the data active means fluorescence slope change above about 50%); settings: MDR1-expressing cells, fluorescent substrate accumulation slope; stronger effect = higher value; concentration not given here
# Sequence of ATP-dependent translocase ABCB1 (Homo sapiens) (P08183 whole entry, looked up): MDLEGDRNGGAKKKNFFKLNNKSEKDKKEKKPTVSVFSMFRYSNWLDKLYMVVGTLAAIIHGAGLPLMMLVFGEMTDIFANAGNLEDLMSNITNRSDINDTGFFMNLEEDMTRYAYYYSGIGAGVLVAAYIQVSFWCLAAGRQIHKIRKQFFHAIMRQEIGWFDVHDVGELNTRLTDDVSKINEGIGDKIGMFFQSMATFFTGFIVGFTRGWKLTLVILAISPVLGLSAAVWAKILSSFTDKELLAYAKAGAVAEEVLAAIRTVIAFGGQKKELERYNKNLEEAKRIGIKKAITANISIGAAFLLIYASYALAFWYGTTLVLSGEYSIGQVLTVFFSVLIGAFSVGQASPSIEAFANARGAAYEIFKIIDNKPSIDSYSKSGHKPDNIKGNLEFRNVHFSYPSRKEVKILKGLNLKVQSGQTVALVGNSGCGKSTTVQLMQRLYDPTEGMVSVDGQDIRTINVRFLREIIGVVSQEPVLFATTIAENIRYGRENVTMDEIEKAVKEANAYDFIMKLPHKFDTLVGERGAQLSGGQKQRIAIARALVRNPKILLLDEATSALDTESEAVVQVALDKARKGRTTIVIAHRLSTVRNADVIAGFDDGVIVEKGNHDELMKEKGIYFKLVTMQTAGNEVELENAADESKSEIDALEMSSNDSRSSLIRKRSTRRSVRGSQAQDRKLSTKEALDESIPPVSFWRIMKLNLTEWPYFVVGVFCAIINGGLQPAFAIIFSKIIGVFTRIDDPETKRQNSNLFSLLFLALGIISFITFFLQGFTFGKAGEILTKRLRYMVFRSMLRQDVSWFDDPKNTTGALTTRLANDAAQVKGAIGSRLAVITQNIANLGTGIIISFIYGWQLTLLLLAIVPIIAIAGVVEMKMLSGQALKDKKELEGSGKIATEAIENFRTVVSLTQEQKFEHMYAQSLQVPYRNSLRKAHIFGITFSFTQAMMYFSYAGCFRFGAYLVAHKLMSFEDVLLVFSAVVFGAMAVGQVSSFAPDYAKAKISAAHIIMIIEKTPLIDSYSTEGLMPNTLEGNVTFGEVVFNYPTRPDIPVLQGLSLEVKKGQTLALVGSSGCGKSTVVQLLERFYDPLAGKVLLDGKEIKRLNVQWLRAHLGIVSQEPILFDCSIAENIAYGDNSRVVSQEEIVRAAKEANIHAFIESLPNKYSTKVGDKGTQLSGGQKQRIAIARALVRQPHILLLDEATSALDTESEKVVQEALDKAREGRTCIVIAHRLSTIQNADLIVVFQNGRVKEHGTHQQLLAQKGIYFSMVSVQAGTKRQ
# [22] = compounds altering viability of human ES cells (AID 493140; call rule not given here;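 further: cells exposed to compounds for four days before counting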); settings: human embryonic stem cell survival screen; stronger effect = higher value
# [23] = stronger effect = lower value, cell number ratio, induced over uninduced
# [24] = measured here: relative caspase fold change +Dox/-Dox
# [25] = measured here: total cells with miR-34 induction, stronger effect = lower value
# [26] = measured here: total cells without miR-34 induction
# [27] = measured here: combination with BGB IC40, at 0.05 µM
# [28] = measured here: with BGB IC20 combination, at 0.5 µM
# [29] = measured here: with cisplatin IC20 combination, at 0.5 µM
# [30] = measured here: combination with cisplatin, at 0.5 µM
# [31] = measured here: combination with cisplatin, at 5 µM
structure (smiles),measurement,setting,value
O=C1NC(C(=O)O)CS1 (stereo not drawn),fold change,[1]; [23],0.93 (inactive)
same,fold change,[1]; [24],1.73
same,cell count,[1]; [25],9590
same,cell count,[1]; [26],10300
same,z-score,[2],1.05 (inactive)
CC(=O)C1CCC2C3CCC4=CC(=O)CC[C@]4(C)C3CC[C@]12C (stereo partly drawn),fold change,[1]; [23],0.861 (inactive)
same,fold change,[1]; [24],1.42
same,cell count,[1]; [25],7200
same,cell count,[1]; [26],8360
same,z-score,[2],-0.365 (inactive)
CN1CC(=O)N/C1=N\C(=O)Nc1cccc(Cl)c1,fold change,[1]; [23],1.1 (inactive)
same,fold change,[1]; [24],0.699
same,cell count,[1]; [25],10900
same,cell count,[1]; [26],9930
same,z-score,[2],0.545 (inactive)
CN(C)C(=O)/N=N/C(=O)N(C)C,period change,[3],0.015 h (inactive)
same,fold change,[1]; [23],1.04 (inactive)
same,fold change,[1]; [24],1.27
same,cell count,[1]; [25],10000
same,cell count,[1]; [26],9690
same,z-score,[2],-1.03 (inactive)
N=C(N)SCCc1cccc(CCSC(=N)N)c1,period change,[3],0.115 h (inactive)
same,fold change,[1]; [23],1.01 (inactive)
same,fold change,[1]; [24],0.632
same,cell count,[1]; [25],6390
same,cell count,[1]; [26],6310
Cc1ccc(NC(=O)CCCCCC(=O)Nc2ccccc2N)cc1,fold change,[1]; [23],1.01 (inactive)
same,fold change,[1]; [24],1.02
same,cell count,[1]; [25],5390
same,cell count,[1]; [26],5360
same,inhibition,"[4]; at 0.5 µM, stronger effect = higher value",2.92% (inactive)
same,inhibition,"[4]; measured here: combination with BGB IC20, at 0.005 µM",-29.8%
same,inhibition,"[4]; measured here: combination with BGB IC40, at 0.005 µM",-45%
same,inhibition,[4]; [27],-45.4%
same,inhibition,"[4]; measured here: combination with cisplatin, at 0.5 µM, stronger effect = higher value",-6.67%
same,inhibition,"[4]; measured here: combination with cisplatin, at 5 µM, stronger effect = higher value",65.8%
same,inhibition,"[5]; BGB combo, at 5 µM",11%
same,inhibition,[5]; at 0.5 µM,-14.2% (inactive)
same,inhibition,"[5]; cisplatin combo, at 5 µM",32%
same,inhibition,[5]; [28],-21.3%
same,inhibition,[5]; [29],-11%
same,inhibition,"[5]; single agent, at 5 µM",25.4%
same,inhibition,"[6]; BGB IC20 combo, at 0.005 µM",-3.62%
same,inhibition,"[6]; BGB IC40 combo, at 0.005 µM",-26.5%
same,inhibition,"[6]; BGB IC40 combo, at 0.05 µM",6.33%
same,inhibition,[6]; at 0.5 µM,-27.2% (inactive)
same,inhibition,"[6]; cisplatin combo, at 0.05 µM",1.63%
same,inhibition,"[6]; cisplatin combo, at 0.5 µM",-36.9%
same,inhibition,"[6]; cisplatin combo, at 5 µM",-6.29%
same,inhibition,"[6]; measured here: 5 uM single agent, at 5 µM",-12.7%
same,inhibition,[7]; at 0.5 µM,-31.8% (inactive)
same,inhibition,[7]; [27],-38%
same,inhibition,[7]; [30],-38.7%
same,inhibition,[7]; [31],61.4%
same,inhibition,[8]; at 0.5 µM,-11.4% (inactive)
same,inhibition,"[8]; measured here: with BGB IC20, at 0.5 µM",11.7%
same,inhibition,"[8]; measured here: with BGB IC20, at 5 µM",31.2%
same,inhibition,"[8]; measured here: with cisplatin IC20, at 0.5 µM",-26.9%
same,inhibition,"[8]; measured here: with cisplatin IC20, at 5 µM",33.8%
same,inhibition,"[8]; single agent, at 5 µM",12.7%
same,inhibition,[9]; at 0.5 µM,-71% (inactive)
same,inhibition,"[9]; measured here: combination with BGB at IC20, at 0.5 µM",-75.9%
same,inhibition,"[9]; measured here: combination with cisplatin at IC20, at 0.5 µM",-67.2%
same,inhibition,[10]; at 0.5 µM,-7.72% (inactive)
same,inhibition,"[10]; measured here: combo with BGB at IC20, at 0.5 µM",0.828%
same,inhibition,"[10]; measured here: combo with cisplatin at IC20, at 0.5 µM",-9.85%
same,inhibition,[11]; at 0.5 µM,-13.2% (inactive)
same,inhibition,"[11]; measured here: inhibition with BGB combination, at 0.05 µM",-44.6%
same,inhibition,"[11]; measured here: inhibition with cisplatin combination, at 0.05 µM",-27.1%
same,inhibition,[12]; at 0.5 µM,-23.5% (inactive)
same,inhibition,[12]; [30],-17.5%
same,inhibition,[12]; [31],50.2%
same,inhibition,[13]; at 0.5 µM,-27.5% (inactive)
same,inhibition,"[13]; measured here: BGB combination, at 0.5 µM",-25.9%
same,inhibition,"[13]; measured here: BGB combination, at 5 µM",-14.6%
same,inhibition,"[13]; measured here: cisplatin combination, at 0.5 µM",-44.2%
same,inhibition,"[13]; measured here: cisplatin combination, at 5 µM",15.1%
same,inhibition,"[14]; BGB combination, concentration series, at 5 µM",23.3%
same,inhibition,[14]; at 0.5 µM,-23.2% (inactive)
same,inhibition,"[14]; cisplatin combination, concentration series, at 5 µM",51.6%
same,inhibition,[15],-11.1% (inactive)
same,inhibition,[15]; measured here: combo with BGB IC20,-7.99%
same,inhibition,[15]; measured here: combo with cisplatin IC20,-17.6%
same,inhibition,[16]; at 0.5 µM,-11.1% (inactive)
same,inhibition,"[16]; cisplatin combination, at 0.5 µM",8.17%
same,inhibition,"[16]; cisplatin combination, at 5 µM",68.8%
same,inhibition,"[16]; measured here: BGB IC40 combination 0.05 uM, at 0.05 µM",-52.4%
same,inhibition,"[16]; single agent, at 5 µM",25.1%
same,inhibition,[17]; at 0.5 µM,6.99% (inactive)
same,inhibition,"[17]; cisplatin combo, at 5 µM",67.3%
same,inhibition,"[17]; measured here: BGB IC40 combination, at 0.05 µM",-18.3%
same,inhibition,[17]; [30],0.344%
same,inhibition,"[17]; single agent, at 5 µM",35.9%
same,inhibition,[18]; at 0.5 µM,6.85% (inactive)
same,inhibition,[18]; [28],21.7%
same,inhibition,[18]; [29],-2.22%
same,inhibition,"[18]; single agent, at 0.05 µM",-29%
same,inhibition,"[18]; single agent, at 5 µM",60.5%
N=c1c[n+](N2CCOCC2)[n-]o1,period change,[3],0.03 h (inactive)
same,inhibition,[19],-1% (inactive) and -5% (inactive)
same,fluorescence ratio (interference),[20],1 (inactive)
same,fold change,[1]; [23],1 (inactive) and 0.984 (inactive)
same,fold change,[1]; [24],2.22 and 1.55
same,cell count,[1]; [25],10300 and 10500
same,cell count,[1]; [26],10300 and 10700
same,z-score,[2],-0.02 (inactive) and 0.005 (inactive)
CC(=O)O[C@@]12COC1CC(O)[C@@]1(C)C(=O)C(O)C3=C(C)C(OC(=O)C(O)C(NC(=O)OC(C)(C)C)c4ccccc4)C[C@](O)(C(OC(=O)c4ccccc4)C21)C3(C)C (stereo partly drawn),fold change,[1]; [23],1.14 (inactive)
same,fold change,[1]; [24],1.25
same,cell count,[1]; [25],3410
same,cell count,[1]; [26],2990
same,z-score,[2],-1.09 (inactive)
CC(=O)O[C@H]1CC2(C)[C@@H](C[C@@H](O)[C@H]3[C@@]4(C)CC[C@@H](O)[C@@H](C)[C@@H]4CC[C@@]32C)C1=C(CCC=C(C)C)C(=O)O (stereo partly drawn),period change,[3],-0.06 h (inactive)
same,inhibition,[19],-2% (inactive)
same,fluorescence ratio (interference),[20],1 (inactive)
same,fold change,[1]; [23],0.982 (inactive)
same,fold change,[1]; [24],1.41
same,cell count,[1]; [25],9740
same,cell count,[1]; [26],9920
same,z-score,[2],4.71 (active)
CC[C@@]1([C@@H]2O[C@@H]([C@H]3O[C@@](O)(CO)[C@H](C)C[C@@H]3C)C[C@@H]2C)CC[C@H]([C@]2(C)CC[C@]3(C[C@H](O)[C@@H](C)[C@@H]([C@@H](C)[C@@H](OC)C(C)C(=O)O)O3)O2)O1 (stereo partly drawn),fluorescence slope change,[21],168% (active)
same,survival,[22],0.417 (inactive)
same,fold change,[1]; [23],1.05 (inactive)
same,fold change,[1]; [24],1.84
same,cell count,[1]; [25],1810
same,cell count,[1]; [26],1730
N=C(N)c1ccc(OCCCCCOc2ccc(C(=N)N)cc2)cc1 (tested in a mixture with another compound),period change,[3],0.16 h (inactive)
same,inhibition,[19],-1% (inactive)
same,fluorescence ratio (interference),[20],1 (inactive)
same,fold change,[1]; [23],1.03 (inactive)
same,fold change,[1]; [24],0.748
same,cell count,[1]; [25],3790
same,cell count,[1]; [26],3670
same,z-score,[2],-1.29 (inactive)
